# According to PubChem BioAssay AID1240 (Sanford-Burnham Center for Chemical Genomics, 2008):
# In all, about 50,000 compounds went through this assay and about 800 (1.6%) showed an effect of 50% or more. This excerpt belongs to a sample that is enriched for strong results.
# Molecular target: Bcl-2-like protein 10 (Homo sapiens) (UniProt Q9HD36)
# Experiment: Phenotype converters, Bcl-B/TR3 peptide binding displacement, primary biochemical FP (AID 1240);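 further: 0% = Bcl-B with tracer peptide and DMSO and 100% = tracer peptide lacking Bcl-B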
# Settings: GST-Bcl-B / FITC-TR3 peptide fluorescence polarization; stronger effect = higher value; compound at 3.75 mg/L
# Chain of Bcl-2-like protein 10 (Homo sapiens) (Q9HD36 whole entry, looked up): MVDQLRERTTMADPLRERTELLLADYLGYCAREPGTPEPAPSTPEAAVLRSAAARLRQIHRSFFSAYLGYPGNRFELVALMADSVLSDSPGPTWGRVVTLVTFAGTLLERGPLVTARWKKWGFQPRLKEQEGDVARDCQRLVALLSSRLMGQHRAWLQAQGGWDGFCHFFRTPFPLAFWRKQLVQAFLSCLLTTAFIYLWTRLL
row,Compound,displacement [%]
1,COC(=O)c1sccc1NC(=O)c1cc(-c2ccc(OC)cc2OC)nc2ccccc12,16.4
2,CCCCc1ccc(/C=C2/C(=O)ON=C2c2ccccc2)s1,40.8
3,O=C(Nc1ccc(-c2nc3ncccc3o2)cc1)c1ccc(Br)o1,-1.9
4,O=C(Cn1c2ccccc2c(=O)c2ccccc21)N/N=C/c1cc([N+](=O)[O-])ccc1N1CCCCCC1,-7
5,O=C1CC(N2CCC(O)CC2)C(=O)N1c1ccc(Cl)cc1 (stereo not drawn),-4.9
6,CCOCCOC(=O)C1=C(C)NC2=C(C(=O)CC(C)(C)C2)C1c1cccc(Cl)c1Cl (stereo not drawn),3.1
7,CCOC(=O)C(C(C)=O)c1cc(NS(=O)(=O)c2ccc(C)cc2)c2ccccc2c1NS(=O)(=O)c1ccc(C)cc1 (stereo not drawn),78.8
8,NC(=O)SCC(=O)Nc1ccccc1O,4.9
9,O=C(O)CCC(=O)Nc1ccc2nn(-c3ccccc3)nc2c1,3.6
10,COc1cc(C(=O)c2cc(Br)ccc2NC(=O)COc2ccc(C)cc2)cc(OC)c1OC,17.2
11,Cc1ccccc1-n1c(O)c(C=NCCCn2ccnc2)c(=O)[nH]c1=O,-3.4
12,CN(C)/C=C/C=C/C(=O)c1ccc(/C=C/C=C/N(C)C)o1,36.1
13,O=C(Nc1ccc(-c2nc3cc(Cl)cc(Cl)c3o2)cc1)c1cccc([N+](=O)[O-])c1,62.7
14,CN1CCC(O)N1C(=O)c1ccccc1O (stereo not drawn),12.7
15,Cc1ccc(OCC(=O)NCc2ccco2)c(C)c1,-2.9
16,CCn1nnnc1-c1ccc(OC)c(S(=O)(=O)Nc2ccc(Cl)cc2)c1,9.3
17,CCOc1cc(/C=C2/SC(N)=NC2=O)ccc1OCc1ccc(F)cc1,-15.9
18,Cc1sccc1/C=N/NC(=O)C1CC1,3
19,O=C(Nc1cc(NC(=O)c2ccccc2)cc(C(=O)Nc2nccs2)c1)c1ccccc1,4.4
20,O=C(/C=C/c1ccccc1)Nc1ccc(-c2nc3ccccc3o2)c(O)c1,127
21,CCCCOc1ccc(C(=O)O/N=C2/CCc3cc(OC)ccc32)cc1,2

row,Compound,displacement [%]
1,O=C(CCN1C(=O)c2ccccc2C1=O)NC1CCCC1,8.5
2,CCCC1=C(C(=O)OCC)C(c2ccc(CC)cc2)NC(=O)N1 (stereo not drawn),-8.5
3,C/C(=C\C(=O)c1ccc(C)cc1)Nc1ccc(I)cc1,7.2
4,O=C1NC(=S)NC(=O)C1=Cc1ccc(Oc2ccc([N+](=O)[O-])cn2)cc1,10.5
5,CCCCN1C(=O)/C(=C\c2ccc(N(CC)CC)cc2)SC1=S,-18.9
6,CCOc1ccc(C=C2C(=O)NC(=O)NC2=O)cc1OCC,14.1
7,NC(=S)N/N=C/c1cccn1-c1ccc([N+](=O)[O-])cc1,-1
8,Cc1cccc(N2C(=O)S/C(=C/c3cccc([N+](=O)[O-])c3)C2=O)c1,14.3
9,O=C(NN1C(=O)/C(=C/c2ccc(O)cc2)SC1=S)c1ccccc1Br,-72.2
10,Clc1ccc2nc(N/N=C/c3ccc4ncccc4c3)nc(-c3ccccc3)c2c1,-2.6
11,CC(=O)Nc1cc(-c2nc3ccccc3s2)ccc1Cl,11.6
12,CCOc1cc(/C=C2\SC(=S)N(Cc3ccco3)C2=O)ccc1O,-18.8
13,O=C1C2ON(c3ccc(Cl)cc3)C(c3cccs3)C2C(=O)N1c1cccc(C(F)(F)F)c1 (stereo not drawn),-18.1
14,COC(=O)C1=C(C)N(c2ccc(Cl)cc2)/C(=C\c2ccc(OCC(=O)Nc3ccccc3OC)cc2)C1=O,10.4
15,Cc1ccc(S(=O)(=O)/N=C(\c2ccccc2)N(C)C)cc1,13.2
16,CC(=O)NC1=NC(=O)/C(=C\c2ccc(Cl)cc2)S1,133
17,CCOc1cc(/C=C2\SC(=Nc3cccc(Cl)c3C)NC2=O)ccc1O,-11.7
18,COc1cc([N+](=O)[O-])ccc1-c1ccc(/C=C2\C(=O)NC(=O)N(c3ccccc3)C2=O)o1,132
19,Cc1cc([N+](=O)[O-])ccc1-c1ccc(C(=O)Nc2ccc(-c3nc4ccccc4o3)c(O)c2)o1,10.8
20,O=C/C(=C\Nc1ccc(S(=O)(=O)CCO)cc1)c1nc2cc(Cl)ccc2o1,88.3
21,CCOc1ccc(C(=O)Nc2ccc(-c3nc4ccc(C)cc4s3)cc2)cc1,13.3

row,Compound,displacement [%]
1,CC(C)(C)CC(C)(C)NC(=O)c1ccc2nccnc2c1,14.3
2,O=C1NC(=O)N(c2ccccc2)C(=O)/C1=C\c1ccc(-c2ccc([N+](=O)[O-])cc2)o1,130
3,C=CCOC(=O)C1=C(C)NC(=S)NC1c1ccccc1OCC (stereo not drawn),2.1
4,O=C(Nc1ccccc1C(=O)NCCCn1ccnc1)c1ccccc1,83.5
5,COc1ccccc1CC1S/C(=N\N=C\c2cccc([N+](=O)[O-])c2)NC1=O (stereo not drawn),12.9
6,COc1cc(/C=C2\SC(NC(C)=O)=NC2=O)cc2sc(=O)oc12,24.7
7,CCOc1ccccc1NC(=O)/C=C/c1ccc(Cl)cc1,11.4
8,O=C(CC1S/C(=N\N=C\c2cccs2)NC1=O)Nc1ccc(C(=O)O)cc1 (stereo not drawn),121
9,C/C(=N\N=C1\NC(=O)C(CC(=O)Nc2ccccc2C(F)(F)F)S1)c1ccco1 (stereo not drawn),-7.9
10,Cc1ccc(C)c(N2C(=O)C3C4C=CC(C4=C4CCCC4)C3C2=O)c1 (stereo not drawn),3.8
11,CCOC(=O)C1=C(O)/C(=C/c2ccc(Cl)cc2)SC1=Nc1ccc([N+](=O)[O-])cc1,-7.6
12,O=c1oc2ccc(Br)cc2cc1-c1nc(-c2ccc([N+](=O)[O-])cc2)cs1,-7.2
13,CC(/C=C/c1ccc(N(C)C)cc1)=N\N=C(/N)SC1CC(=O)N(c2ccc(F)cc2)C1=O (stereo not drawn),-8.3
14,O=C(NC1=Nc2cccc3cccc1c23)c1cccc(C(F)(F)F)c1,62.1
15,Cn1c2c(c(=O)n(C)c1=O)C(c1ccc(Br)cc1)C1=C(N2)c2ccccc2C1=O (stereo not drawn),-10.4
16,COc1ccc(C2CC(c3ccc(F)cc3)=NN2c2ccccc2)cc1OC (stereo not drawn),64.4
17,COc1ccc2ccccc2c1C=Nc1ccc(C)c(I)c1,-9.7
18,COc1cc(C=C2C(=O)c3ccccc3C2=O)ccc1OCc1ccc(I)cc1,-11.5
19,CC1=C(C#N)c2nc(N)c(C#N)c(C)c2/C1=C\c1cc([N+](=O)[O-])ccc1Cl,0.6
20,COCCNC(=O)c1nn2c(C(F)(F)F)cc(-c3ccc(OC)c(OC)c3)nc2c1Cl,155
21,CCOC(=O)C1=C(C)N=c2s/c(=C\c3ccc(C)o3)c(=O)n2C1c1cccc(OC)c1 (stereo not drawn),73.3
